# Test results published in PubChem BioAssay (Tox21).
# Several values for one entry are separate records, joined by “and”; a condition that tells them apart may be missing. Equal entries are not always repeated. Inconclusive results are not listed. Entries that show only a call come without a potency. Some structures have more than one record in an assay (separate samples or runs), and their calls can disagree. Activity calls are given as the source filed them. Unless noted, the call rests on the fitted dose curve; in most records, active means well fitted curve in the direction sought with a large enough effect in the repeat runs; inconclusive means weak or mixed curves; inactive means no such curve, though single readings can be large; an effect the other way counts as inactive or inconclusive.
# What was measured:
# [1] = qHTS assay to identify small molecule antagonists of the estrogen receptor alpha (ER-alpha) signaling pathway using the BG1 cell line in the presence of 0.1 nM 17-beta-estradiol - cell viability counter screen (AID 1259241); further: nearly all actives have a fitted effect of over 40% in size
# Procedure, shortened: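 Viability in VM7Luc4E2 cells after 22 hr compound exposure under 0.1 nM 17beta-estradiol stimulation, by CellTiter-Fluor.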
# [2] = qHTS assay to identify small molecule HDAC inhibitors (AID 1259364); further: nearly all actives have a fitted effect of over 45% in size
# Procedure, shortened: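 Luminescence read after 30 min room-temperature HDAC-Glo incubation measures cellular class I/II HDAC activity. Compounds were applied for 2 hr at 37 C to HCT-116 wild-type cells seeded the day before.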
# [3] = qHTS assay to identify small molecule HDAC inhibitors - cell viability counter screen (AID 1259365); further: nearly all actives have a fitted effect of over 50% in size
# Procedure, shortened: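 Cytotoxicity was gauged in wild-type HCT-116 cells after a brief 2hr treatment with DMSO-dissolved compounds at 37C and 5% CO2, using CellTiter-Glo luminescence developed for 30min at room temperature.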
# [4] = qHTS assay to identify small molecule agonists of the sonic hedgehog signaling (Shh) pathway - cell viability counter screen (AID 1259366); further: nearly all actives have a fitted effect of over 50% in size
# Procedure, shortened: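 Stable Gli1-Luc NIH/3T3 clone, 2,000 cells/well. Compound exposure 24hr at 37C. Read-out: CellTiter-Fluor fluorescence.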
# [5] = qHTS assay to identify small molecule antagonists of the sonic hedgehog signaling (Shh) pathway - cell viability counter screen (AID 1259367); further: nearly all actives have a fitted effect of over 55% in size
# Procedure, shortened: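 Tox21 library chemicals were tested on a Gli1-Luc NIH/3T3 clone (2,000 cells/well) stimulated by conditioned medium; viability was quantified as fluorescence from CellTiter-Fluor reagent added at 23 hr.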
# [6] = qHTS assay to identify small molecule agonists of the sonic hedgehog signaling (Shh) pathway (AID 1259368; calls by dose curve; further: nearly all actives have a fitted effect of over 15% in size)
# Procedure, shortened: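 Luminescence was read after 30 min at room temperature with luciferase reagent. Before that, 3T3Gli1-Luc cells (NIH/3T3 clone, stable Gli1-Luc reporter; 2,000/well) were exposed to compounds for 24 hr at 37C, 5% CO2, compounds being added 4 hr post-plating.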
# [7] = molecular target: Estrogen receptor (Homo sapiens) (UniProt P03372); test: qHTS assay to identify small molecule antagonists of the estrogen receptor alpha (ER-alpha) signaling pathway using the BG1 cell line in the presence of 0.1 nM 17-beta-estradiol (AID 1259244); further: nearly all actives have a fitted effect of over 50% in size
# Estrogen receptor (Homo sapiens), sequence (P03372 whole entry, looked up): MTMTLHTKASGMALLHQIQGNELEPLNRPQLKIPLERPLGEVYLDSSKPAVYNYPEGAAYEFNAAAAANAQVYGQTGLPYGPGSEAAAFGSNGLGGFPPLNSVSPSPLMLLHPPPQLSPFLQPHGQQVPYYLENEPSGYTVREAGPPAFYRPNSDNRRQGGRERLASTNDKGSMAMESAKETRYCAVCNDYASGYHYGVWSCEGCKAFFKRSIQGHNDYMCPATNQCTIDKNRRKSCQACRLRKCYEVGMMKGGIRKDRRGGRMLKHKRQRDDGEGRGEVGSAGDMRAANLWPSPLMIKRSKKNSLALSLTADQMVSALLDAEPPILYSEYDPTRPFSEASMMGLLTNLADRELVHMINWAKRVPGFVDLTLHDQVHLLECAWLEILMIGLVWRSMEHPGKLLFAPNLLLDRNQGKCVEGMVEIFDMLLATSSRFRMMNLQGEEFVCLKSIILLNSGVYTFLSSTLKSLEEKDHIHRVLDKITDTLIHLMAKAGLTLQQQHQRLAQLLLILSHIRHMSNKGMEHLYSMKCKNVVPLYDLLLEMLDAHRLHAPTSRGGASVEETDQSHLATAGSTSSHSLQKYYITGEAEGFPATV
# Procedure, shortened: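 Luciferase luminescence (ONE-Glo, 30 min at room temperature) was read after 22 hr at 37C exposure to compounds plus 17beta-estradiol at 0.1 nM final. Cells were VM7Luc4E2 with endogenous ER-alpha and an ERE-driven luciferase, pre-cultured 5 days in hormone-depleted medium.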
# [8] = qHTS assay to identify small molecule antagonists of the sonic hedgehog signaling (Shh) pathway (AID 1259369; calls by dose curve; further: nearly all actives have a fitted effect of over 45% in size)
# Procedure, shortened: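 Antagonist mode: compound added to 3T3 Gli1-Luc cells followed by conditioned-medium stimulation, 24 h at 37 C, 5% CO2. Inhibition taken as loss of Gli1-driven luciferase luminescence.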
# [9] = qHTS assay to identify small molecule antagonists of the androgen receptor (AR) signaling pathway using the MDA cell line in the presence of 0.5 nM R1881 - cell viability counter screen (AID 1259242); further: nearly all actives have a fitted effect of over 45% in size
# Procedure, shortened: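 Live-cell protease activity was measured by CellTiter-Fluor fluorescence after 30 min. Before that, MDA-kb2 MMTV-luciferase cells had 16 hr at 37C without CO2, exposed to test compounds and 0.5 nM R1881 final.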
# [10] = molecular target: Androgen receptor (Homo sapiens) (UniProt P10275); test: qHTS assay to identify small molecule antagonists of the androgen receptor (AR) signaling pathway using the MDA cell line in the presence of 0.5 nM R1881 (AID 1259243); further: nearly all actives have a fitted effect of over 50% in size
# Androgen receptor (Homo sapiens), sequence (P10275 whole entry, looked up): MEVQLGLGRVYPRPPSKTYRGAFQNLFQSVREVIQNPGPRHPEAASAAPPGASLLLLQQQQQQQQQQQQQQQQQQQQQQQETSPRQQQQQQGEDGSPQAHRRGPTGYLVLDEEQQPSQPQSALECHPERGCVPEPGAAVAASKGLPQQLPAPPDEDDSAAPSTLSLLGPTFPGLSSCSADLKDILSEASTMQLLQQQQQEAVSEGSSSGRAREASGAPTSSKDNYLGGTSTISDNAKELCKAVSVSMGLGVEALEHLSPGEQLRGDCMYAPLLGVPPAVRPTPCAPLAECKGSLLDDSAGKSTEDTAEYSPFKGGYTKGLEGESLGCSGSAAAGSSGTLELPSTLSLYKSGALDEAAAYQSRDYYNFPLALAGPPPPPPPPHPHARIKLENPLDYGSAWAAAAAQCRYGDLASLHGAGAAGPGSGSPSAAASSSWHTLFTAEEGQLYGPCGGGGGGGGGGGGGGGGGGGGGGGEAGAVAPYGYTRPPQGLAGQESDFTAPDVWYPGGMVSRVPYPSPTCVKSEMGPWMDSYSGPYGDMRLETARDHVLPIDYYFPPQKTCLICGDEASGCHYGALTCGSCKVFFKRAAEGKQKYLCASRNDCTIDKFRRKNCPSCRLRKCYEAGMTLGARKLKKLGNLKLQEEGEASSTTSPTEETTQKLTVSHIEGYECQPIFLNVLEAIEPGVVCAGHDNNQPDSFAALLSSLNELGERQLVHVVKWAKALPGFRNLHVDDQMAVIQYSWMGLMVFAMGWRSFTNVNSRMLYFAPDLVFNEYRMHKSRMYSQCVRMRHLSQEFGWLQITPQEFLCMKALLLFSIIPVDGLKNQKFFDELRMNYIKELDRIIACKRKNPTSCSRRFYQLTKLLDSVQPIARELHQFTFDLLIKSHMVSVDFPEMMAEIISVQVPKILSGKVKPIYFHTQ
# Procedure, shortened: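 Luminescent reporter readout (ONE-Glo, 30 min, room temperature) after 16 hr co-treatment of MDA-kb2 cells with test compounds and 0.5 nM R1881 final, at 37C without CO2. The MMTV-driven luciferase responds to both AR and GR.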
# Potency means the concentration at half of the fitted maximal effect.
SMILES,Potency [1],Potency [2],Potency [3],Potency [4],Potency [5],Potency [6],Potency [7],Potency [8],Potency [9],Potency [10]
O=c1c(C2CC(c3ccc(-c4ccc(Br)cc4)cc3)Cc3ccccc32)c(O)sc2ccccc12 (configuration not stated),inactive,inactive,inactive,inactive,inactive,inactive,–,–,–,–
Clc1ccc(CO/N=C(\Cn2ccnc2)c2ccc(Cl)cc2Cl)c(Cl)c1,inactive,inactive,inactive,–,–,inactive,–,–,–,–
ClC1=C(Cl)[C@]2(Cl)[C@@H]3[C@@H]4C[C@@H]([C@H]5O[C@@H]45)[C@@H]3[C@@]1(Cl)C2(Cl)Cl,inactive,inactive,inactive,–,–,inactive,68.6 µM (active),21.7 µM (active),–,–
S=C=Nc1cccc2ccccc12,30.3 µM (active),inactive,–,53.9 µM (active),–,inactive,–,–,–,–
BrCBr,inactive,inactive,inactive,inactive,inactive,inactive,inactive,inactive,–,–
CN(C)C(=S)S,43.3 µM (active),–,inactive,12.4 µM (active) and 6.07 µM (active) and 4.86 µM (active),7 µM (active) and 4.82 µM (active) and 54.5 µM (active),inactive,–,4.95 µM (active) and 962 nM (active) and 3.44 µM (active),–,–
O=[N+]([O-])c1ccc(Oc2ccc(C(F)(F)F)cc2[N+](=O)[O-])cc1,inactive,–,–,inactive,inactive,inactive,inactive,61.1 µM (active),–,–
CCN,inactive,inactive,–,inactive,inactive,inactive,–,inactive,–,–
CCCCCCCCCCCCCCC(Br)C(=O)O (configuration not stated),inactive,inactive,inactive,inactive,inactive,inactive,inactive,inactive,–,–
CN(C)c1ccc(N=Nc2ccccc2)cc1,54.5 µM (active),4.33 µM (active),inactive,27.3 µM (active),–,1.72 µM (active),–,inactive,–,–
CC(c1ccc(O)cc1)c1ccc(O)cc1,inactive,inactive,inactive,inactive and 61.1 µM (active),inactive,inactive,–,22.8 µM (active) and inactive,–,–
CC(C)CC(C)Nc1ccc(Nc2ccccc2)cc1 (configuration not stated),53.5 µM (active),inactive,inactive,26.8 µM (active),16.9 µM (active),inactive,–,12 µM (active),–,–
FC(F)(F)c1cccc(C2=CCN(CCc3ccc4ccccc4c3)CC2)c1,inactive,–,inactive,inactive,inactive,inactive,–,inactive,–,–
O=C(O)c1cc[c]([Hg][Cl])cc1,inactive,30.6 µM (active),inactive,27.3 µM (active),43.3 µM (active),inactive,–,1.72 µM (active),–,–
ClC(Cl)=C(c1ccc(Cl)cc1)c1ccc(Cl)cc1,inactive,inactive,–,inactive,inactive,inactive,inactive,inactive,–,–
CC(=O)[O-].[Tl+],inactive,inactive,inactive,inactive,inactive,inactive,–,–,–,–
C=CC(=O)N(C)C,inactive,inactive,inactive,inactive,inactive,inactive,–,inactive,–,–
CCC[CH2][Sn]([CH2]CCC)([CH2]CCC)[O]C(=O)c1ccccc1,21.7 µM (active),–,19.3 µM (active),0.686 µM (active),0.864 µM (active),inactive,0.486 µM (active),0.172 µM (active),–,–
Clc1ccc(CSC(Cn2ccnc2)c2ccc(Cl)cc2Cl)cc1 (configuration not stated),inactive,inactive,–,–,26.6 µM (active),inactive,–,inactive,–,–
CC1(C)C(/C=C(\Cl)C(F)(F)F)C1C(=O)OC(C#N)c1cccc(Oc2ccccc2)c1 (configuration not stated),inactive,inactive,inactive,–,inactive,inactive,–,–,–,–

SMILES,Potency [1],Potency [2],Potency [3],Potency [4],Potency [5],Potency [6],Potency [7],Potency [8],Potency [9],Potency [10]
S=C(SSC(=S)N1CCCCC1)N1CCCCC1,inactive,inactive,inactive,2.66 µM (active),5.96 µM (active),inactive,–,5.96 µM (active),–,–
[Cl][Sb]([Cl])[Cl],27.3 µM (active),–,inactive,–,–,inactive,–,–,–,–
COC12CC[C@@]3(C[C@@H]1C(C)(O)C(C)(C)C)[C@H]1Cc4ccc(O)c5c4[C@@]3(CCN1CC1CC1)[C@H]2O5 (some centres not stated),60.7 µM (active),inactive,inactive,24.2 µM (active),17.1 µM (active),inactive,–,–,–,–
O=C(Nc1ccc2[nH]ccc2c1)c1cc2cc(F)ccc2n1Cc1cccc(F)c1,inactive,inactive,inactive,43.3 µM (active),68.6 µM (active),inactive,–,24.3 µM (active),–,–
C1CCC2CCCCC2C1 (configuration not stated),inactive,–,inactive,inactive,inactive,inactive,inactive,–,–,–
CC(C)CC(C)N (configuration not stated),inactive,inactive,inactive,inactive,inactive,inactive,–,inactive,–,–
NNC(=O)c1ccccc1,–,–,inactive,inactive,39.6 µM (active),inactive,inactive,–,inactive,–
CC(C)(C)c1cc([N+](=O)[O-])cc(C(C)(C)C)c1O,–,inactive,inactive,inactive,–,inactive,6.11 µM (active),3.06 µM (active),13.7 µM (active),–
O=[N+]([O-])O.O=[N+]([O-])O.[Cd],–,inactive,inactive,8.63 µM (active),15.4 µM (active),inactive,–,–,–,–
CC1(C)CC/C(=C/c2ccc(Cl)cc2)C1(O)Cn1cncn1 (configuration not stated),–,inactive,–,17.1 µM (active),–,inactive,68.2 µM (active),–,inactive,1.21 µM (active)
CC(C)(C)c1ccc(CSc2cnn(C(C)(C)C)c(=O)c2Cl)cc1,–,inactive,–,inactive,inactive,inactive,0.0154 µM (active),–,0.0686 µM (active),–
CCCN(CCC)c1c([N+](=O)[O-])cc(S(N)(=O)=O)cc1[N+](=O)[O-],–,inactive,–,54.5 µM (active),24.3 µM (active),inactive,–,–,–,–
CC(=O)OC1(c2ccccc2)CCN(CCc2ccccc2)CC1,–,–,inactive,–,inactive,inactive,–,–,inactive,–
Nc1ccc([N+](=O)[O-])cc1Cl,–,inactive,inactive,inactive,inactive,inactive,inactive,–,–,24.3 µM (active)
CCCN(CCC)CCc1c[nH]c2ccccc12,–,inactive,inactive,inactive,inactive,inactive,inactive,67.7 µM (active),–,–
O=CC(Br)(Br)Br,–,inactive,inactive,24.3 µM (active),60.9 µM (active),inactive,inactive,–,43.1 µM (active),–
CC(C)(c1ccc(O)c(-c2ccccc2)c1)c1ccc(O)c(-c2ccccc2)c1,–,inactive,–,15.4 µM (active),–,inactive,48.6 µM (active),12.2 µM (active),–,30.6 µM (active)
CCCCCCCCCCCCCC[P+](CCCCCC)(CCCCCC)CCCCCC (tested in a mixture with another compound),–,inactive,68.6 µM (active),13.7 µM (active),48.6 µM (active),inactive,3.86 µM (active),0.969 µM (active),19.3 µM (active),–
O=[N+]([O-])c1cc([N+](=O)[O-])c2ccccc2c1,–,–,inactive,inactive,inactive,inactive,–,1.22 µM (active),inactive,4.33 µM (active)
CCCCCCCCCCCCCCCC[n+]1ccccc1,–,inactive,inactive,60.3 µM (active) [middle of 4 runs],50.8 µM (active) and 61.1 µM (active) and 60.3 µM (active),inactive,–,508 nM (active) and 30.6 nM (active) and 21.4 nM (active),32 µM (active) and 24.3 µM (active) and 26.9 µM (active),–
